BJeLR lethal: BJeLR cell viability loss; inhibition, % (concentration not given with the values); BJeLR (HRASV12) viability, CellTiter-Glo ATP luminescence, 48 h; AID 1554; actives 0.17% (n = 300,000); in the data active = inhibition above about 50%
CCHF vOTU inh-1: CCHFV vOTU protease inhibition; Pep-AMC fluorescence; inhibition, % at 11.5 µM; actives 0.55% (n = 370,000); AID 651958
MazF activator: MazEF (E. coli) toxin RNase activation. P0AE70. FAM/BHQ RNA-DNA oligo cleavage fluorescence, 5 h. activation, % at 20 µM. actives 0.32% (n = 350,000). AID 504720; in the data active = activation above about 50%
Target sequence (P0AE70 whole entry, looked up): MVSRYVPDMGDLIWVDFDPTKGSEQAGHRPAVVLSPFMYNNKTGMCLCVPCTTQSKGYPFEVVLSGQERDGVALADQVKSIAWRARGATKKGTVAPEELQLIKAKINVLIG
3CLpro inhibitor: SARS-CoV 3CLpro protease inhibition. inhibition, % at 6 µM. actives 0.14% (n = 290,000). AID 1706. recombinant SARS-CoV 3CLpro, quenched FRET peptide cleavage; in the data active = inhibition above about 12%
DUSP3 inh: inhibitors of human VHR1 phosphatase (DUSP3) | P51452 | recombinant VHR phosphatase, pNPP absorbance | inhibition, % at 13.3 µM | actives 0.52% (n = 290,000) | AID 1654; in the data active = inhibition above about 50%
Target sequence (P51452 whole entry, looked up): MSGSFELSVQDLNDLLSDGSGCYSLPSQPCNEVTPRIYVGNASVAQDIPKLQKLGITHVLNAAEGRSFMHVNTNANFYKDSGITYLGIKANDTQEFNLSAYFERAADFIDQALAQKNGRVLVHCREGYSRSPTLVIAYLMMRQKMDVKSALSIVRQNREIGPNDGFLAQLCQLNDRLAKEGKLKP
CCHF vOTU inh-2: confirmation of CCHF virus vOTU protease inhibitors. Recombinant CCHFV vOTU, Pep-AMC fluorescence. inhibition, % at 11.5 µM. actives 17% (n = 1,900). shares compounds with CCHF vOTU inh-1
A number is an active result; 0 = inactive; - = no result shown. Sampled rows, rich in hits. Any-hit rate of the full collection: about 1.4%. Cut-off read from the data, not from the text of the source, unless noted: active = inhibition above about 30%; inactive = the rest.

SMILES | BJeLR lethal | CCHF vOTU inh-1 | MazF activator | 3CLpro inhibitor | DUSP3 inh | CCHF vOTU inh-2
O=C1c2cc(CO)cc(O)c2C(=O)c2c(O[C@@H]3OC(CO)[C@@H](O)[C@@H](O)[C@@H]3O)cccc21 (stereo partly drawn) | 0 | 0 | 0 | - | - | -
CC1Cc2ccccc2N1CC(=O)NC(=O)NC1CCCCC1 (stereo not drawn) | 0 | 31 | 0 | 0 | 0 | 0
COc1cccc(CN2CCN(Cc3cc4ccccc4o3)CC2CCO)c1 (stereo not drawn) | 0 | 0 | 0 | 0 | 0 | -
CCCCc1c(-c2ccccc2F)ncn1CCc1ccccc1OC | - | 36.5 | - | - | - | 0
O=C(O)c1[nH]c2ccccc2c1C(c1cc(Cl)cc([N+](=O)[O-])c1O)c1c(C(=O)O)[nH]c2ccccc12 | 0 | 46 | 0 | 0 | 0 | 0
CN(C)CCCN1c2ccc([N+](=O)[O-])cc2CCc2cc([N+](=O)[O-])ccc21 | 0 | 35 | 0 | - | - | 0
Cc1ccc(NC(=O)N2CCC(c3nc4ccc(Cl)cc4[nH]3)CC2)cc1F | - | 0 | - | - | - | -
CC12CC(c3ccccc3O1)C(C(=O)OCc1ccccc1)C(=O)N2 (stereo not drawn) | 0 | 38.2 | 0 | 0 | 0 | 0
CC1=Nc2ccccc2/C1=C/c1sc(=S)n(-c2cccc(C(=O)O)c2)c1O | 0 | 36.3 | 0 | 0 | 0 | 0
O=C(NCC1CCN(C(=O)C(=O)c2cc3ccccc3o2)CC1)c1cc(C(F)(F)F)cc(C(F)(F)F)c1 | - | 37 | - | - | - | 0
O=C(CSc1nnnn1C1CC1)N1CCN(c2ccccc2F)CC1 | - | 33.0 | 0 | - | - | 0
CCN(CC)S(=O)(=O)c1ccc(N/N=C/c2ccccc2OCC(=O)O)c([N+](=O)[O-])c1 | 0 | 34 | 0 | 0 | 0 | 0
Cc1ccc(S(=O)(=O)N2[C@@H](c3ccc(Cl)cc3)C(C(=O)O)=CC[C@H]2c2ccc(Cl)c(Cl)c2)cc1 | - | 32.8 | 0 | - | - | 0
CC(C)[C@H](NC(=O)N1CCn2c1nc1ccccc12)C(=O)NCc1ccc(F)cc1 | 0 | 0 | 0 | 0 | 0 | -
C[C@H]1COc2cc(Br)ccc2S(=O)(=O)N1Cc1cn(Cc2ccc(F)cc2)nn1 | - | 0 | - | - | - | -
COCC(C)NC(=O)c1ccc2c(c1)S(=O)(=O)c1ccccc1C2=O (stereo not drawn) | 0 | 0 | 0 | 0 | 0 | -
Cc1ccc(S(=O)(=O)/N=C(/Nc2nc(C)cs2)c2ccccc2)cc1 | - | 38 | 0 | - | - | 0
O=C(O)COc1ccccc1/C=N/NC(=O)Cc1csc(Nc2cccc(C(F)(F)F)c2)n1 | 0 | 31.9 | 0 | 0 | 0 | 0
Cc1cccc(/C=N/NC(=O)C(C)Nc2cccc3ccccc23)n1 (stereo not drawn) | 0 | 115 | 0 | 0 | 0 | 0
COc1ccc(C)cc1S(=O)(=O)N(CC(=O)Nc1ccc2c(c1)OCCO2)Cc1ccccc1 | 0 | - | 0 | 0 | 0 | -
O=C(O)c1ccccc1NS(=O)(=O)c1ccc(N/N=C/c2ccc(O)c(O)c2)c([N+](=O)[O-])c1 | - | 42 | 0 | - | - | 46
Cc1ccc(S(=O)(=O)Nc2ccccc2C(=O)Nc2nc(-c3ccc(F)cc3)cs2)cc1 | 0 | 30 | 0 | 0 | 0 | 0
O=c1c(O)c(-c2ccc(O)c(O)c2)oc2cc(O)cc(O)c12 | 0 | 32 | 0 | 0 | 0 | 0
CC(=O)N1CCCN(C(=O)CCn2nnc3ccccc32)CC1 | - | 0 | - | - | - | -
COc1ccc(-n2c(Cn3c(=O)sc4ccccc43)nnc2SCC(=O)N2CCCCC2)cc1 | - | 0 | 0 | 0 | 0 | -
SMILES | BJeLR lethal | CCHF vOTU inh-1 | MazF activator | 3CLpro inhibitor | DUSP3 inh | CCHF vOTU inh-2
COC(=O)C12C=C3CC(c4ccc(C(F)(F)F)cc4)=C3C(=O)N1Cc1[nH]c3ccccc3c1C2 (stereo not drawn) | - | 0 | - | - | - | -
CSc1nc(-c2ccc(Cl)cc2)c(C#N)c(=O)n1C | 0 | 0 | 0 | 0 | 0 | -
C[C@@H]1OCN(C)[C@H]2C[C@H]3c4[nH]c5cccc(-c6cccc(F)c6)c5c4CCN3C(=O)[C@@H]12 | - | 0 | - | - | - | -
C[C@H](O)[C@@H]1CN2CCc3c([nH]c4cccc(-c5ccc6c(c5)OCO6)c34)[C@@H]2C[C@@H]1N(C)C(=O)c1ccco1 | - | 0 | - | - | - | -
COc1cccc(OCc2cc(C(=O)N(Cc3nccn3C)C(C)C)no2)c1 | 0 | 0 | 0 | 0 | 0 | -
Cc1cccc(-c2onc3ccc(C(=O)/C=C/N(C)C)cc23)c1 | 0 | 33.2 | 0 | 0 | 0 | 0
Nc1ccc2nc(-c3ccc(-c4nc5ccc(N)cc5[nH]4)cc3)[nH]c2c1 | 0 | 36 | 0 | 0 | 0 | 0
CCOC(=O)[C@@]12CCCC3=C1N(CCC3)C(=O)[C@H]2CC(=O)NCc1cccc(C(F)(F)F)c1 | - | 0 | - | - | - | -
O=C1C=C(Nc2cccc3cccnc23)c2ccccc2C1=O | 0 | 38 | 0 | 0 | 0 | 0
O=C(c1nc[nH]c1C(=O)N1CCc2ccccc2C1)N1CCc2ccccc2C1 | - | 43.3 | 0 | - | - | 0

Bioassay records from PubChem.
